The supplement of paper PMC6555819

Legend:
Experiment in all cases: PBM binding z-score (relative to random genomic background probes); higher = stronger binding; sequences stand for … in GC…GCGATTGACAGCGTAGAATGAAGG
[1] = system: PPARg:RXRa DBDmut IVT, anti-RXR (DBD mutation: RXRa K156A/R161A, NR concentration 270 nM, RXRa partner concentration 90 nM)
Procedure, shortened: (§1)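 For binding z-scores, the reference was random background probes on custom Agilent 4×180K protein-binding microarrays. These arrays were incubated 1 h with ligand-free nuclear receptor dimers in PBS pH 7.4, 2% milk, 0.02% Triton X-100, 1 mM DTT, 0.2 mg/mL BSA and 0.4 mg/ml salmon testes DNA. Fluorescence was scanned after antibody detection of each partner (one per run) and regression-normalized.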

[2] = system: PPARg:RXRa IVT, anti-PPARg (NR concentration 270 nM, RXRa partner concentration 90 nM)
Procedure, shortened: as §1

[3] = system: PPARg DBDmut:RXRa IVT, anti-PPARg (DBD mutation: PPARg1 K132A/R137A, NR concentration 270 nM, RXRa partner concentration 90 nM)
Procedure, shortened: as §1

[4] = system: PPARg DBDmut IVT, anti-PPARg (DBD mutation: PPARg1 K132A/R137A, NR concentration 270 nM)
Procedure, shortened: as §1

[5] = system: PPARg homodimer (NR concentration 180 nM)
Procedure, shortened: as §1

[6] = system: PXR:RXRa (NR concentration 270 nM, RXRa partner concentration 90 nM)
Procedure, shortened: as §1

[7] = system: PXR homodimer (NR concentration 270 nM)
Procedure, shortened: as §1

[8] = system: RARa:RXR (NR concentration 270 nM, RXRa partner concentration 90 nM)
Procedure, shortened: as §1

[9] = system: RARa homodimer (NR concentration 270 nM)
Procedure, shortened: as §1

[10] = system: RARb:RXRa (NR concentration 270 nM, RXRa partner concentration 90 nM)
Procedure, shortened: as §1

| Sequence | PBM binding z-score [1] | PBM binding z-score [2] | PBM binding z-score [3] | PBM binding z-score [4] | PBM binding z-score [5] | PBM binding z-score [6] | PBM binding z-score [7] | PBM binding z-score [8] | PBM binding z-score [9] | PBM binding z-score [10] |
| --- | --- | --- | --- | --- | --- | --- | --- | --- | --- | --- |
| ACTATTAGTTGAGAAGAGGGCAACCGATAGGTTG | 0.072 | 0.463 | 1.02 | 0.853 | 0.882 | 0.779 | 0.445 | 0.623 | 1.19 | 1.32 |
| ATACCAAGGTGATCTTGAGGTCGTTGATACTAAC | 0.853 | 1.45 | 0.8 | 0.628 | 1.02 | 3.3 | 2.03 | 2.54 | 0.867 | 1.71 |
| CGAACTGGGTCAGAACAGGACAGTGAAGGATGAT | 6.73 | 6.56 | 2.09 | 2.05 | 0.887 | 1.06 | -0.389 | 1.31 | 0.0168 | 2.23 |
| ATCTCTATGTAACAAGTTCAGTGAAAGAGAGGAC | -0.367 | 0.29 | 1.13 | 0.92 | 0.596 | 1.35 | 1.37 | 0.511 | 0.404 | 1.08 |
| TCTGCTAGGTTAGTTGGTCAGCTAACGAGCTGCC | 1.37 | 1.5 | -0.266 | -0.918 | -1.12 | -0.398 | -1.1 | -0.512 | -1.39 | 0.525 |
| CGAACTAGGTCATCCAGGACAATGAATACATTGA | 7.89 | 8.42 | 3.32 | 1.7 | 1.95 | 2.1 | 2.1 | 2.31 | 0.706 | 3.87 |
| CCTACTGGGCCAACAGGTCATTGATATCAACGTT | 4.64 | 4.84 | 0.0699 | 0.305 | 1.23 | 1.92 | 0.325 | 2.13 | -0.373 | 2.12 |
| CCTACTGAGCCAAAAAGGTCATTGATGCCGATAA | 0.522 | 1.14 | -0.507 | 0.266 | 3.04 | 4.49 | 2.44 | 4.93 | 2.61 | 3.86 |
| TTACCAAGGTGAGCTGAGATCGTTGATCCAACTC | 1.12 | 1.5 | -0.91 | -0.653 | -1.58 | 0.00925 | -1.19 | -0.376 | -1.19 | 0.893 |
| ACTTACGGATCAACGAGGTTATAGCACGCGTATA | 0.402 | 0.468 | 0.823 | 0.952 | 0.607 | 1.41 | 0.695 | 1.5 | 1.25 | 0.645 |
| AATACAGGGTCATCGTAGGCCAGTGTACGCACAG | 2.67 | 4.1 | 1.31 | 0.904 | 2.51 | 4.95 | 0.408 | 5.01 | 1 | 4.35 |
| GCTAGTTGGTCAGTAAAAGGTCACATACCGGTCG | 1.23 | 2.96 | 0.372 | 0.203 | 6.37 | 4.88 | 0.988 | 5.66 | 3.62 | 4.23 |
| TCATATAGGTAAAAGGTGAATGTCGGTGTGGTAA | 5.52 | 5.08 | 1.42 | 1.7 | 1.98 | 1.71 | 0.679 | 2.97 | 1.84 | 1.86 |
| CGTCCAAGGTCAATGCTGGGTCAGTGAAAGCATT | 3.06 | 3.71 | -0.934 | -0.907 | 4.17 | 4.66 | 1.2 | 5.52 | 0.99 | 5.31 |
| TGTTGTAGATCAAGCAGGTTAAGAAAGCCTGAGT | -0.275 | 0.329 | 0.0224 | -0.646 | -0.211 | 0.13 | 0.0391 | 0.16 | 0.163 | -0.116 |
| ACTAGCAGACCAAGGGTCACTCAAGATTAGTCCG | 0.108 | 1.84 | 0.151 | -0.38 | 1.55 | 2.8 | -0.1 | 3.46 | 1.31 | 3.28 |
| CCTACTGGGCTAAAGGTCATTGATTCCAATGCTC | 4.37 | 6.31 | -0.17 | -0.112 | 4.02 | 4.97 | 1.35 | 5.44 | 0.872 | 4.26 |
| AGAATGAGGTTACAAAAGATCAGGGAAACGCTTG | 3.87 | 3.13 | 1.47 | 0.745 | 0.909 | 1.23 | 0.246 | 1.88 | -0.148 | 1.81 |
| GCGGACAGGTGAAACGCAGGTAACTCAGGGTGGC | 1.08 | 0.64 | -0.773 | -1.81 | -0.69 | -0.362 | -0.597 | 0.177 | -1.07 | 0.934 |
| CGCGAAAGGTCGTGCTCAGGTGAGTATACCAAAC | 0.794 | 1.92 | 0.376 | -0.142 | 2.14 | 3.61 | 0.0719 | 4.63 | 0.019 | 4.18 |
| CCAGACAGGTGAAAGGTAACTAAGTCTGGTACGC | 1.58 | 2.54 | -0.18 | -0.253 | 0.909 | 0.819 | 0.101 | 1.81 | 0.324 | 1.14 |
| TCTAGTAGATCAGCAGGTTAAGAAAGCTGGCCAA | 1.99 | 0.125 | -0.189 | -1.02 | 0.292 | 0.255 | -0.699 | 0.387 | -0.353 | 0.266 |
| ACTAGTTGGTCAGCTGAGATCACACACAATTCGG | 0.753 | 0.741 | 1.02 | 0.509 | -0.286 | 0.0807 | -0.161 | 0.321 | 0.12 | 0.946 |
| ATACCAAGTTGATCGTGAGGTCGTTGATACTAAC | -0.0424 | -0.015 | 0.231 | 0.701 | 1.02 | 2.78 | 1.61 | 1.78 | 1.04 | 0.897 |
